Only some compounds are listed: those with a hit (about 8% of all), similar ones and a draw of the others.
PostGolgi ctrl – growth inhibition of yeast control strain, primary screen, counter-screen for post-Golgi transport modulator project. AID 738, 2007. efflux-deficient yeast background strain, growth absorbance A615, 16 h. 5% of 98,000 active. inhibition, % at 10 µM
Cav32 inh – Cav3.2 calcium influx blockers – cell-based, Fluo-4 calcium fluorescence, FDSS, MLSMR library, primary screen | Voltage-dependent T-type calcium channel subunit alpha-1H (Homo sapiens), O95180 | Cav3.2-expressing cells; hits give low values | B-score at 10 µM | 4% of 100,000 active | AID 449739, 2010;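 active = single-dose well whose peak fluorescence ratio is a statistical outlier from its plate by either plate-standardised score or position-corrected B-score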
PTK2B oligo ant – antagonists of Pyk2 self-association, primary screen, Q293 cells, FERM NanoBiT luminescence, HTS; AID 1347419, 2020; hits give low values; z-score (the deposit names both 25 µM and 10 µM); 0.83% of 99,000 active; Protein-tyrosine kinase 2-beta (Homo sapiens), Q14289;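 active = Z-score of -3 or lower, scaled per plate to the spread of control and sample wells; inactive = z-score above -3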;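 also: negative z-score means lost luminescence so less FERM oligomerization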
PostGolgi yeast – phenotypic screen on post-Golgi transport, primary screen; inhibition, % at 10 µM; 0.9% of 98,000 active; post-Golgi transport phenotypic cell assay;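 also: yeast cells grown in 1536-well plates; yeast grown about 18 h at 30C before absorbance read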
* hit, by the source's call; x = no result given. Rule as the data show it, unless noted: active = inhibition above about 30%; inactive = the rest.

SMILES | PostGolgi ctrl | Cav32 inh | PTK2B oligo ant | PostGolgi yeast
O=C(CCS(=O)(=O)Cc1ccccc1)NCC1CCCO1 (configuration not stated) | 34* | 0.036 | 0.38 | -4
Cn1cc(C(=O)c2ccc(Cl)cc2Cl)cc1C(=O)N/N=C(\N)COc1cccc(C(F)(F)F)c1 | 20 | -8.4* | 0.95 | -5
O=C(CCSc1nnc(-c2ccncc2)o1)Nc1ccc(Cl)cc1 | 99* | x | 1.8 | 102*
CCn1c(COc2ccc(Cl)cc2)nnc1SCc1ccc(C#N)cc1 | 34* | -5 | 1.9 | -10
CCOC(=O)c1cc(CC)sc1N | 30* | -0.27 | x | 0
Cc1ccc(C)c(Cn2cnc3c(cnn3C(C)(C)C)c2=O)c1 | 21 | -4.8* | -1.8 | 1
CC1CC(C)CN(c2ncc3c(n2)CC(c2ccccc2Cl)CC3=O)C1 (configuration not stated) | 31* | -1.4 | -1.2 | -4
O=C(Nc1ccn(Cc2ccccc2F)n1)c1ccc(COc2cc(Cl)ccc2Cl)o1 | 13 | -4.9* | -0.56 | 1
Cn1c(=O)c2nc(NCc3ccccc3)cnc2n(C)c1=O | -1 | x | 0.56 | 35*
CCOc1ccc(-c2n[nH]c(C)c2Oc2ccccc2OC)c(O)c1 | 5 | -2.1 | -2.5 | 4
Oc1ccc(N2CCN(C(c3ccccn3)c3nnnn3C3CCCC3)CC2)cc1 (configuration not stated) | x | 0.63 | -0.39 | x
CC(=O)c1c(C)[nH]c(C(=O)CSc2nc3ccc(C)cc3[nH]2)c1C | 35* | -0.035 | -0.42 | 8
Cc1cc(N2CCCCCC2)nc(-c2ccccc2O)n1 | 34* | x | -1.1 | 1
CCC(Sc1nnc(-c2ccc(C)c(Cl)c2)n1CC)C(=O)Nc1nccs1 (configuration not stated) | 22 | -5.7* | -0.31 | -3
Cc1cc(C)cc(N2CCCC2=O)c1 | x | 0.2 | 0.25 | x
COC(=O)c1ccc(C(=O)OC)c(NC(=O)COC(=O)C23CC4CC(CC(O)(C4)C2)C3)c1 | 8 | 1.5 | -2.8 | 1
O=C(COC(=O)c1cccc(S(=O)(=O)N2CCOCC2)c1)Nc1ncc(C(F)(F)F)cc1Cl | -8 | 0.53 | 0.82 | 4
O=C(CCNS(=O)(=O)c1cccs1)NCc1ccccc1 | 12 | 0.22 | 0.23 | 21
c1ccc(-c2n[nH]nc2-c2ccccc2)cc1 | 30* | 0.34 | -0.58 | 23
O=C(NCCCn1ccnc1)c1ccc(Cl)c(S(=O)(=O)N2CCOCC2)c1 | 0 | 0.15 | -0.07 | 4
CCOC(=O)c1c(C)nc2sc(C(=O)Nc3ccc(C(C)=O)cc3)c(N)c2c1-c1ccc(OC)cc1 | 8 | 0.036 | 0.15 | -7
CCN1C(=O)c2ccccc2S(=O)c2ccc(C(=O)N3CCCCCC3)cc21 (configuration not stated) | 4 | x | x | -9
O=C(C1CCCC1)N(c1ccccc1)C1C=CS(=O)(=O)C1 (configuration not stated) | 11 | 1.3 | 0.47 | 2
COc1ccc(O)c(C(=O)CC(=O)c2ccc(F)cc2)c1 | 35* | -3.5 | -0.08 | 33*
Cc1c(Cl)cccc1NC(=S)NCCC(C)C | -1 | -1.2 | 0.08 | -5
SMILES | PostGolgi ctrl | Cav32 inh | PTK2B oligo ant | PostGolgi yeast
Fc1ccc(Cn2nnc(-c3ccc(CN4CCOCC4)cc3)n2)cc1 | 31* | x | -0.64 | 89*
CC(C(=O)NC1CCCC1)N(C(=O)c1ccc(-c2ccccc2)[nH]1)c1ccccc1F (configuration not stated) | 19 | -6* | -2.1 | 22
c1ccc(SCc2nc3ccccc3[nH]2)nc1 | -5 | 0.72 | 0.25 | -1
COc1ccc(OCC(O)CNC(=O)c2ccc(Br)cc2)cc1 (configuration not stated) | 2 | -1.6 | 0.42 | 19
COc1cc2c(cc1OC)C1(Nc3c-2c(-c2ccccc2)nn3-c2ccccc2)C(=O)Nc2ccccc21 (configuration not stated) | 9 | -1.4 | -3.2* | 6
COC(=O)CSc1nnc2n(C3CCCCC3)c(=O)c3c4c(sc3n12)CCCC4 | 21 | -3.9* | -1.4 | 5
O=C(Cc1c(F)cccc1Cl)Nc1ccncc1 | 25 | 1 | 1.4 | 37*
Cc1ccnc(NC2OC(=O)c3ccccc32)c1 (configuration not stated) | 10 | 0.92 | -0.27 | 2
COC(=O)C1=C(C)NC2=C(C(=O)CCC2)C1c1coc2ccccc2c1=O (configuration not stated) | -8 | 0.52 | 0.17 | 2
COc1cccc(N2CCN(C3CC(=O)N(c4ccc(Cl)c(Cl)c4)C3=O)CC2)c1 (configuration not stated) | 13 | -6.4* | 1.4 | 0
COc1ccc(-c2nc(-c3ccccc3)c(-c3cccs3)[nH]2)cc1OC | 34* | -0.18 | -2 | 4
CCOC(=O)c1cccnc1SCc1cc(=O)n2ccccc2n1 | 28 | -0.6 | -0.15 | 63*
O=C(c1cccs1)N1CCN(C2CCCCC2)CC1 | -1 | -1.6 | -0.66 | 12
O=C(Nc1ccc(S(=O)(=O)N2CCCCC2)cc1)c1ccccc1Cl | 18 | -2.7 | -1 | -12
O=C(CSc1nc(Nc2ccccc2)nc(N2CCOCC2)n1)N1CCc2ccccc21 | 54* | 0.44 | -1.6 | -2
Cc1ccc(-n2c3c(cc(C(=O)O)c2=O)C(=O)CC(C)(C)C3)cc1 | 9 | 0.5 | 0.12 | -7
Cc1cccc(C)c1NC(=O)C(c1ccc([N+](=O)[O-])cc1)N1CCCCC1 (configuration not stated) | 0 | -5.6* | -0.62 | -1
O=C(Nc1ccc2c(c1)C(=O)N(CC1CCCO1)C2=O)c1ccc(Cl)c(Cl)c1 (configuration not stated) | 10 | x | -0.08 | -5
Cc1cccc(C)c1NC(=O)c1c(C)nn(-c2ccccc2)c1Cl | 6 | 3.3 | -0.75 | 10
CCOC(=O)c1ccccc1NC(=O)c1cccc(F)c1 | 5 | -1 | -0.6 | 2
O=C(Nc1ccccc1N1CCN(C(=O)c2ccc(Cl)cc2)CC1)c1ccc2c(c1)OCO2 | 20 | -1.4 | -3.2* | -5
O=C1c2ccccc2CCCC12N=NCC2c1cccc2ccccc12 (configuration not stated) | 33* | x | -1.5 | 6
COc1ccc(-n2c(CNc3ccc(C)cc3)nnc2SCC(=O)Nc2nc(-c3ccccc3)cs2)cc1 | -4 | -1.5 | 0 | -6
CCc1nnc(NC(=O)CN2CCN(c3nc(-c4ccccc4)cs3)CC2)s1 | 42* | -4.1 | -2.7 | 11
Cc1ccccc1-c1nc(CS(=O)CC(=O)NCc2ccccc2)c(C)o1 (configuration not stated) | 11 | -0.93 | x | 6
CC(=O)OCC1O[C@@H](O[C@@H]2C[C@H]3C(C)(C)[C@H](OC(C)=O)CC[C@]3(C)[C@H]3CC[C@]45C[C@]4(CC[C@H]5[C@@H](C)C[C@@H](O)[C@H](O)C(C)(C)O)[C@@]32C)[C@H](O)[C@@H](O)[C@@H]1O (some centres not stated) | x | -0.11 | x | x
O=C(Cn1nnc(-c2ccccc2Cl)n1)N1CCN(S(=O)(=O)c2ccc(Cl)cc2)CC1 | 13 | -2.4 | -0.48 | 2
CCCn1c(SCC(=O)OCc2ccccc2)nc2c1c(=O)n(C)c(=O)n2C | 2 | 2 | 1.6 | -13
Cc1ccc(SC(C)C(=O)Nc2ncn[nH]2)cc1 (configuration not stated) | -4 | -0.027 | x | 42*
Cc1c(-n2cc(C(=O)c3cc(Cl)ccc3O)cc(C#N)c2=O)c(=O)n(-c2ccccc2)n1C | 0 | -0.018 | 0.05 | 3

Screening results as filed in PubChem.
